Molecules are shown by their SMILES. Counter-ions that a name gives are not always drawn.

This note sets out measurements from the supplement of paper PMC8975748.

For this experiment, the system named is Saccharomyces cerevisiae BY4741 SeMeCo community. Nature of the experiment: z-score of subpopulation abundance vs DMSO median, subpopulation auxotrophic for UM; higher = larger share of this subpopulation than in DMSO controls. The following applies: 10 µM; 24 h; SM minimal medium; subpopulation (auxotrophy): UM. How it is done: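 Fluorescent four-plasmid SeMeCo (self-establishing metabolically cooperating S. cerevisiae BY4741 community; plasmids pH-mRuby2, pL-mWasabi, pU-eCFP, pM-TagRFP657) was grown 24 h in minimal SM medium with each Selleck FDA-approved drug at 10 µM in 384-well plates. Cells were fixed and imaged by high-content confocal microscopy. For each auxotrophic subpopulation (and the prototroph), a z-score gives the deviation from the DMSO vehicle-control population median.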
For `CCc1nc(N)nc(N)c1-c1ccc(Cl)cc1` [Pyrimethamine], the “z-score of subpopulation abundance” value is -0.1. For `CC[C@H]1OC(=O)[C@H](C)[C@@H](O[C@H]2C[C@@](C)(OC)[C@@H](O)[C@H](C)O2)[C@H](C)[C@@H](O[C@@H]2O[C@H](C)C[C@H](N(C)C)[C@H]2O)[C@](C)(O)C[C@@H](C)/C(=N\OCOCCOC)[C@H](C)[C@@H](O)[C@]1(C)O` [Roxithromycin], the “z-score of subpopulation abundance” value stood at 0.31. For `NC(=O)c1cn(Cc2c(F)cccc2F)nn1` [Rufinamide], the “z-score of subpopulation abundance” value is -0.01.

In the case of `O=c1[nH]c(=O)n([C@H]2C[C@H](O)[C@@H](CO)O2)cc1/C=C/Br` [Brivudine], the “z-score of subpopulation abundance” value was 0.16.

For the compound `C[C@@H]1C/C=C/C=C/C=C/C=C/[C@H](O[C@@H]2O[C@H](C)[C@@H](O)[C@H](N)[C@@H]2O)C[C@@H]2O[C@](O)(C[C@@H](O)C[C@H]3O[C@@H]3/C=C/C(=O)O1)C[C@H](O)[C@H]2C(=O)O` [Natamycin], the “z-score of subpopulation abundance” value was 9.97. As to `CCCCc1oc2ccccc2c1C(=O)c1cc(I)c(OCCN(CC)CC)c(I)c1` [Amiodarone HCl], the “z-score of subpopulation abundance” value came to 9.26. In the case of `CN[C@H](CC(C)C)C(=O)N[C@H]1C(=O)N[C@@H](CC(N)=O)C(=O)N[C@H]2C(=O)N[C@H]3C(=O)N[C@H](C(=O)N[C@H](C(=O)O)c4cc(O)cc(O)c4-c4cc3ccc4O)[C@H](O)c3ccc(c(Cl)c3)Oc3cc2cc(c3O[C@@H]2O[C@H](CO)[C@@H](O)[C@H](O)[C@H]2O[C@H]2C[C@](C)(N)[C@H](O)[C@H](C)O2)Oc2ccc(cc2Cl)[C@H]1O` [Vancomycin HCl] it was 0.58; in that of `CN(C)CCCN1c2ccccc2Sc2ccc(Cl)cc21` [Chlorpromazine HCl], 0.5. `CCCN[C@H]1CCc2nc(N)sc2C1` [Pramipexole 2HCl Monohydrate]: the “z-score of subpopulation abundance” value is -0.95. Regarding `O=C(O)C[C@H](O)C[C@H](O)/C=C/c1c(C2CC2)nc2ccccc2c1-c1ccc(F)cc1` [Pitavastatin Calcium], the “z-score of subpopulation abundance” value came out at 1.84. In the case of `CN(CCOc1ccc(NS(C)(=O)=O)cc1)CCc1ccc(NS(C)(=O)=O)cc1` [Dofetilide] it was 0.1; in that of `CC1(C)[C@H](C(=O)O)N2C(=O)C[C@H]2S1(=O)=O` [Sulbactam sodium], 1.22; in that of `NC(=O)N1c2ccccc2CC(=O)c2ccccc21` [Oxcarbazepine], 0.07. In the case of `CC(C)[N+](C)(CCOC(=O)C1c2ccccc2Oc2ccccc21)C(C)C` [Propantheline bromide] it was -1.12; in that of `COC(=O)C1=C(C)NC(C)=C(C(=O)OCCN(C)Cc2ccccc2)C1c1cccc([N+](=O)[O-])c1` (stereo not given) [Nicardipine HCl], 0.26. As for `c1ccc(C2CN3CCSC3=N2)cc1` (stereo not given) [Tetramisole HCl], the “z-score of subpopulation abundance” value amounted to 0.02. Regarding `CN(C)CCCC1(c2ccc(F)cc2)OCc2cc(C#N)ccc21` (stereo not given) [Citalopram HBr], the “z-score of subpopulation abundance” value amounted to 0.83. Next, `O=C(C1CCCCC1)N1CC(=O)N2CCc3ccccc3C2C1` (stereo not given) [Praziquantel]: 0.1. Take `Cc1ccnc(NS(=O)(=O)c2ccc(N)cc2)n1` [Sulfamerazine]: the “z-score of subpopulation abundance” value was determined as 0.45.

As to `CCOc1cc(N)c([N+](=O)[O-])cc1C(=O)NC1CCN(CC2CC=CCC2)CC1` (stereo not given) [Cinitapride Hydrogen Tartrate], the “z-score of subpopulation abundance” value stood at 1.35. Turning to `O=C(O)c1cccnc1Nc1cccc(C(F)(F)F)c1` [Niflumic acid], the “z-score of subpopulation abundance” value was -0.28. In the case of `COc1cc(NS(=O)(=O)c2ccc(N)cc2)nc(OC)n1` [SulfadiMethoxine sodium] it was -0.12; in that of `CC[C@@]1(O)C(=O)OCc2c1cc1n(c2=O)Cc2cc3c(CN(C)C)c(O)ccc3nc2-1` [Topotecan HCl], -1.6; in that of `CCCCCOc1ccccc1/C(=C\SC)n1ccnc1` [Neticonazole Hydrochloride], 14.5.

Turning to `C[C@H](NCc1ccc(OCc2cccc(F)c2)cc1)C(N)=O` [Safinamide], the “z-score of subpopulation abundance” value came out at 0.6.

For the compound `COc1ccc2cc(C(=O)O)ccc2c1` [6-Methoxy-2-naphthoic acid], the “z-score of subpopulation abundance” value was -3.74. For `COc1cc(N)c(Cl)cc1C(=O)NC1CCN(CCCOc2ccc(F)cc2)CC1OC` (stereo not given) [Cisapride hydrate], the “z-score of subpopulation abundance” value is 0.98. Consider `CC[C@@H]([C@H](C)O)n1ncn(-c2ccc(N3CCN(c4ccc(OC[C@@H]5CO[C@@](Cn6cncn6)(c6ccc(F)cc6F)C5)cc4)CC3)cc2)c1=O` [Posaconazole], for which the “z-score of subpopulation abundance” value was 10.8. Consider `C[C@H]1COc2c(N3CCN(C)CC3)c(F)cc3c(=O)c(C(=O)O)cn1c23` [Levofloxacin], for which the “z-score of subpopulation abundance” value is -0.89. Turning to `CC(C)NNC(=O)c1ccncc1` [Iproniazid], the “z-score of subpopulation abundance” value was found to be 0.66. Turning to `Clc1ccc(CSC(Cn2ccnc2)c2ccc(Cl)cc2Cl)cc1` (stereo not given) [Sulconazole Nitrate], the “z-score of subpopulation abundance” value was 5.19.

Turning to `Nc1ccc(C(=O)O)c(O)c1` [4-Aminosalicylic acid], the “z-score of subpopulation abundance” value is -2.19. Regarding `Oc1ccc(C2CNCCc3c2cc(O)c(O)c3Cl)cc1` (stereo not given) [Fenoldopam mesylate], the “z-score of subpopulation abundance” value was -1.9. Regarding `CCCCc1oc2ccc(NS(C)(=O)=O)cc2c1C(=O)c1ccc(OCCCN(CCCC)CCCC)cc1` [Dronedarone HCl], the “z-score of subpopulation abundance” value was -0.63. In the case of `O=c1[nH]c(=O)n([C@H]2C[C@H](O)[C@@H](CO)O2)cc1I` [Idoxuridine], the “z-score of subpopulation abundance” value is -0.05. Regarding `CC[N+](CC)(CC)CCOc1cccc(OCC[N+](CC)(CC)CC)c1OCC[N+](CC)(CC)CC` [Gallamine Triethiodide], the “z-score of subpopulation abundance” value worked out at 0.33.

Consider `CO/N=C(\C(=O)N[C@@H]1C(=O)N2C(C(=O)O)=C(Cn3ccc(=N)n3CCO)CS[C@H]12)c1csc(N)n1` [Cefoselis Sulfate], for which the “z-score of subpopulation abundance” value is 0.03.

Take `Nc1nnc(-c2cccc(Cl)c2Cl)c(N)n1` [Lamotrigine]: the “z-score of subpopulation abundance” value was 0.01.

As to `COc1cccc(-c2c(C)n(Cc3c(F)cccc3C(F)(F)F)c(=O)n(C[C@H](NCCCC(=O)O)c3ccccc3)c2=O)c1F` [Elagolix Sodium], the “z-score of subpopulation abundance” value is -0.27.

As to `CNCC[C@H](Oc1cccc2ccccc12)c1cccs1` [Duloxetine], the “z-score of subpopulation abundance” value is -0.39.
